From PubChem BioAssay
“And” between values parts separate entries of the source, which are not always exact repeats. Equal entries are not always repeated. The source made the active and inactive calls. Cut-off read from the data, not from the text of the source, unless noted: active = inhibition above about 80%; inactive = the rest.

What was measured:
[1] = molecular target: NAD(+) hydrolase SARM1 (Homo sapiens) (UniProt Q6SZW1); assay: blocking NAD cleavage by SARM1 SAM-TIR – cell lysate, NAD-Glo luminescence (AID 1508614;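 active = compound whose remaining NAD level is above about 45 nM, limit read from the data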;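 note: higher remaining NAD means stronger inhibition of SARM1 NADase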); conditions: SAM-TIR HEK293T lysate NADase, at 1 µM, stronger effect = higher value
[2] = galactose survival enhancers in mitochondrial complex I cybrids – cell-based, galactose medium, ATP luminescence, primary screen (AID 1645843;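 active = z-score of at least 1.8 in each of two replicates, scored against plate mean and spread of sample wells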;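 note: positive z means more ATP and so rescue of galactose-driven cybrid death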); conditions: complex I mutant cybrid cells, 72 h, stronger effect = higher value
[3] = molecular target: Mitogen-activated protein kinase 7 (Homo sapiens) (UniProt Q13164); assay: Gal4-ERK5 driven luciferase induction – cell-based, HTS, primary screen (AID 1508626;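 active = luciferase signal above three times the same-plate solvent-only control wells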;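 note: luciferase driven by Gal4-ERK5 fusion binding five Gal4 sites before minimal TATA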); conditions: HeLa Gal4-ERK5 transactivation, 18 h, at 5 µM, stronger effect = higher value
[4] = growth inhibition, single agent or in combination, cell-based, chromothripsis tumors, cisplatin or BGB combos (AID 1671449); conditions: LFS_MB_P medulloblastoma cells;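 note: cells exposed for 96 hours; 0% = vehicle DMSO and 100% = killing by high DMSO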
[5] = growth inhibition, single agent and combos, cell-based, chromothripsis tumors, cisplatin or BGB combos (AID 1671450); conditions: HDN33 neuroblastoma cells, stronger effect = higher value;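 note: cells exposed to compound for four days; 0% = vehicle DMSO and 100% = cell killing by high DMSO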
[6] = growth inhibition, single agents and combos, ICB984, cell-based, cisplatin or BGB combos, synergistic combos for chromothripsis tumors (AID 1671451; call rule not given here;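 note: cells exposed for 96 hours before readout; 0% = vehicle DMSO and 100% = killing by high DMSO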); conditions: ICB984 medulloblastoma cells, drug combinations, stronger effect = higher value
[7] = growth inhibition, single agents and combos, LFS_MB_1R, cell-based, cisplatin or BGB combos, synergistic combos for chromothripsis tumors (AID 1671452); conditions: LFS_MB_1R medulloblastoma cells, stronger effect = higher value;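 note: cells exposed for 96 hours before readout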
[8] = growth inhibition, single agents and combos, HTB85, cell-based, BGB or cisplatin IC20 combos, synergistic combos for chromothripsis tumors (AID 1671453); conditions: HTB85 osteosarcoma cells, drug combinations, stronger effect = higher value;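 note: cells exposed for 96 hours before readout; 0% = vehicle DMSO and 100% = high DMSO killing control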
[9] = growth inhibition, single agents and combos, CRL2098, cell-based, BGB or cisplatin IC20 combos, synergistic combos for chromothripsis tumors (AID 1671454); conditions: CRL2098 osteosarcoma cells, drug combinations, stronger effect = higher value;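 note: cells exposed for 96 h before readout; 0% = vehicle DMSO and 100% = killing by high DMSO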
[10] = growth inhibition, single agents and combos, HD-MB03, cell-based, BGB or cisplatin IC20 combos, synergistic combos for chromothripsis tumors (AID 1671455; in the data active = inhibition above about 83%;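 note: 0% = vehicle DMSO and 100% = high DMSO as cytotoxic control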); conditions: HD-MB03 medulloblastoma cells, stronger effect = higher value
[11] = growth inhibition, single agents and combos, UWB1.289, cell-based, BGB or cisplatin combos, synergistic combos for chromothripsis tumors (AID 1671456); conditions: UWB1.289 ovarian carcinoma cells, stronger effect = higher value;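 note: cells exposed to compound for four days; 0% = vehicle DMSO and 100% = killing by high DMSO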
[12] = growth inhibition, single agents and combos, LFS_MB_2R, cell-based, cisplatin combos, synergistic combos for chromothripsis tumors (AID 1671457); conditions: LFS_MB_2R medulloblastoma cells, stronger effect = higher value;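 note: cells exposed to compound for four days before readout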
[13] = growth inhibition, MDA-MB-436, cell-based, BGB or cisplatin combos, synergistic combos for chromothripsis tumors (AID 1671458; call rule not given here;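 note: cells exposed for 96 hours; 0% = vehicle DMSO and 100% = killing by high DMSO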); conditions: MDA-MB-436 breast carcinoma growth inhibition, drug combinations, stronger effect = higher value
[14] = UWB1.289_BRCA1 ovarian cancer growth, cell-based, BGB or cisplatin combinations (AID 1671459); conditions: UWB1.289 BRCA1 ovarian carcinoma, drug combinations, stronger effect = higher value
[15] = drug combination toxicity in non-malignant astrocytes – cell-based, BGB or cisplatin IC20 combos, cytotoxicity control for chromothriptic childhood tumor combination screen (AID 1671460); conditions: Human astrocytes, viability inhibition, drug combinations, at 0.5 µM, stronger effect = higher value;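 note: cells exposed to compounds for 96 hours before viability readout; 0% = vehicle and 100% = killing control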
[16] = BT084 cell growth, single and combined drugs, ICGC_MB145, cisplatin and BGB IC40 combos (AID 1671461); conditions: BT084 medulloblastoma cells, drug combinations, stronger effect = higher value;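 note: cells exposed to drugs for 96 hours; 0% = vehicle DMSO and 100% = high DMSO full killing control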
[17] = RCMB18 cell growth, single agent and combined, cisplatin and BGB IC40 combos (AID 1671462); conditions: RCMB18 medulloblastoma cells, stronger effect = higher value;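 note: cells exposed to compound for four days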
[18] = CRL1545 cell growth, single agent and combined, cisplatin and BGB IC20 combos (AID 1671464); conditions: CRL1545 osteosarcoma cells, stronger effect = higher value;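 note: cells exposed to compound for 96 hours before readout; 0% = vehicle DMSO and 100% = high DMSO killing control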
[19] = measured here: combination with BGB IC40, at 0.05 µM
[20] = measured here: with BGB IC20 combination, at 0.5 µM
[21] = measured here: with cisplatin IC20 combination, at 0.5 µM
[22] = measured here: combination with cisplatin, at 0.5 µM
[23] = measured here: combination with cisplatin, at 5 µM

Chain of NAD(+) hydrolase SARM1 (Homo sapiens) (Q6SZW1 whole entry, looked up): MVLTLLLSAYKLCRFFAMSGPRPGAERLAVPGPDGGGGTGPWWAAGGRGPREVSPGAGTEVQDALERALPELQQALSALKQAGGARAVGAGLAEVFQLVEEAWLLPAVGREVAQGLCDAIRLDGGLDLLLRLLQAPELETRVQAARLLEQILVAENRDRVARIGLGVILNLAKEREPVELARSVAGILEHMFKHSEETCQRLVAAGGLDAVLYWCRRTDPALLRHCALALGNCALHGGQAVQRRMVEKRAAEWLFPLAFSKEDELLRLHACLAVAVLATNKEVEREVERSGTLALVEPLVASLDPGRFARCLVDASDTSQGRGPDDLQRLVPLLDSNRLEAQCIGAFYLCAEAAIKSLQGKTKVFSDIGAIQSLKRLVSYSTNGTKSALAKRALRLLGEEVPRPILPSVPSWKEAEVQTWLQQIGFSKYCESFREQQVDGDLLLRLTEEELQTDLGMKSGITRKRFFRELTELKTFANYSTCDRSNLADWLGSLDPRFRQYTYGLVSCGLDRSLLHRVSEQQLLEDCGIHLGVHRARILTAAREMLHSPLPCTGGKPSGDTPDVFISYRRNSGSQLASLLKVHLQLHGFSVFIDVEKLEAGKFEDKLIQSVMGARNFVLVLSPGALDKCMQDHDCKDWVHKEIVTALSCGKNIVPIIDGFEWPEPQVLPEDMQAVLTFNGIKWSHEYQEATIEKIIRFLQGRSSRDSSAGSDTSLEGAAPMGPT
Chain of Mitogen-activated protein kinase 7 (Homo sapiens) (Q13164 whole entry, looked up, the tested form may be a part): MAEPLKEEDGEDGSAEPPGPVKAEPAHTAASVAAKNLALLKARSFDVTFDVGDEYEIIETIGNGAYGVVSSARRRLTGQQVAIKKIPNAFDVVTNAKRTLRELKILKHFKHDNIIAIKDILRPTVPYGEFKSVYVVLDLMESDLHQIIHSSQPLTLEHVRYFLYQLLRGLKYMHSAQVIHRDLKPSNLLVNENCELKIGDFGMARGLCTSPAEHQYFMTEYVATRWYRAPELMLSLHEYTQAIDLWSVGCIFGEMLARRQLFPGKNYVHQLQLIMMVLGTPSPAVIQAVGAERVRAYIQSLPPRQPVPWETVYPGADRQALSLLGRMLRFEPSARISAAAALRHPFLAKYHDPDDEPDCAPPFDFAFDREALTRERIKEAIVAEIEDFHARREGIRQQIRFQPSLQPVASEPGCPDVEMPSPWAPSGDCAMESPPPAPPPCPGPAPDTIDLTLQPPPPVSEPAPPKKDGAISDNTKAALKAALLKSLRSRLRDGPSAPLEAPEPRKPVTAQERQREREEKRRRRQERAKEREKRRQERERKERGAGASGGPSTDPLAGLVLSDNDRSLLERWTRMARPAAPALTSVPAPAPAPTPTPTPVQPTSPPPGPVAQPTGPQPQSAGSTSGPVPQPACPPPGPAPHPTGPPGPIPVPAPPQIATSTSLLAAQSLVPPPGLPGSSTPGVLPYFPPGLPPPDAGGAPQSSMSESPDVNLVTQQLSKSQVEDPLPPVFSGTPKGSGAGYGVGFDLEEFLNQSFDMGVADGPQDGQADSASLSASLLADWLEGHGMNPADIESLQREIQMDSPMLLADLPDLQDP

## CC[C@@]1(O)C(=O)OCc2c1cc1n(c2=O)Cc2cc3c(CN(C)C)c(O)ccc3nc2-1
[1]
  remaining NAD: 10 nM (inactive)
[2]
  z-score: -1.13 (inactive) and -1.87 (inactive) and -2.38 (inactive)

## CN1CCCCC1CCN1c2ccccc2Sc2ccc(S(C)=O)cc21 (stereo not given)
[1]
  remaining NAD: 10 nM (inactive)
[2]
  z-score: 0.175 (inactive) and 0.14 (inactive)

## O=C1c2ccccc2C(=O)c2c1ccc(O)c2O
[3]
  luciferase signal: 36 AU (inactive)

## O=c1oc2c(O)c(O)cc3c(=O)oc4c(O)c(O)cc1c4c23
[1]
  remaining NAD: 10 nM (inactive)
[3]
  luciferase signal: 60 AU (inactive)
[4]; at 0.5 µM, stronger effect = higher value
  inhibition: -26.4% (inactive)
[4]; measured here: combination with BGB IC20, at 0.005 µM
  inhibition: 13.8%
[4]; measured here: combination with BGB IC40, at 0.005 µM
  inhibition: -25.9%
[4]; [19]
  inhibition: -14%
[4]; measured here: combination with cisplatin, at 0.5 µM, stronger effect = higher value
  inhibition: -13.4%
[4]; measured here: combination with cisplatin, at 5 µM, stronger effect = higher value
  inhibition: -36.9%
[5]; BGB combo, at 5 µM
  inhibition: -24.4%
[5]; at 0.5 µM
  inhibition: -5.05% (inactive)
[5]; cisplatin combo, at 5 µM
  inhibition: 3.04%
[5]; [20]
  inhibition: -1.3%
[5]; [21]
  inhibition: -3.36%
[5]; single agent, at 5 µM
  inhibition: -3.55%
[6]; BGB IC20 combo, at 0.005 µM
  inhibition: 10.1%
[6]; BGB IC40 combo, at 0.005 µM
  inhibition: -45.8%
[6]; BGB IC40 combo, at 0.05 µM
  inhibition: -40.1%
[6]; at 0.5 µM
  inhibition: -16.9% (inactive)
[6]; cisplatin combo, at 0.05 µM
  inhibition: -45.7%
[6]; cisplatin combo, at 0.5 µM
  inhibition: -24.8%
[6]; cisplatin combo, at 5 µM
  inhibition: -34.2%
[6]; measured here: 5 uM single agent, at 5 µM
  inhibition: -15.6%
[7]; at 0.5 µM
  inhibition: -12.6% (inactive)
[7]; [19]
  inhibition: -1.97%
[7]; [22]
  inhibition: -11.4%
[7]; [23]
  inhibition: -1.35%
[8]; at 0.5 µM
  inhibition: -9.37% (inactive)
[8]; measured here: with BGB IC20, at 0.5 µM
  inhibition: -9.05%
[8]; measured here: with BGB IC20, at 5 µM
  inhibition: -11.1%
[8]; measured here: with cisplatin IC20, at 0.5 µM
  inhibition: -24.3%
[8]; measured here: with cisplatin IC20, at 5 µM
  inhibition: -7.84%
[8]; single agent, at 5 µM
  inhibition: 28.9%
[9]; at 0.5 µM
  inhibition: -20.7% (inactive)
[9]; measured here: combination with BGB at IC20, at 0.5 µM
  inhibition: -5.49%
[9]; measured here: combination with cisplatin at IC20, at 0.5 µM
  inhibition: -39.6%
[10]; at 0.5 µM
  inhibition: 11.2% (inactive)
[10]; measured here: combo with BGB at IC20, at 0.5 µM
  inhibition: -0.451%
[10]; measured here: combo with cisplatin at IC20, at 0.5 µM
  inhibition: -7.75%
[11]; at 0.5 µM
  inhibition: -3.64% (inactive)
[11]; measured here: inhibition with BGB combination, at 0.05 µM
  inhibition: -22.8%
[11]; measured here: inhibition with cisplatin combination, at 0.05 µM
  inhibition: -16.6%
[12]; at 0.5 µM
  inhibition: -23% (inactive)
[12]; [22]
  inhibition: -27.7%
[12]; [23]
  inhibition: -17%
[13]; at 0.5 µM
  inhibition: -9.5% (inactive)
[13]; measured here: BGB combination, at 0.5 µM
  inhibition: -12.3%
[13]; measured here: BGB combination, at 5 µM
  inhibition: -25.4%
[13]; measured here: cisplatin combination, at 0.5 µM
  inhibition: -5.2%
[13]; measured here: cisplatin combination, at 5 µM
  inhibition: -11.4%
[14]; BGB combination, concentration series, at 5 µM
  inhibition: 12.5%
[14]; at 0.5 µM
  inhibition: -1.72% (inactive)
[14]; cisplatin combination, concentration series, at 5 µM
  inhibition: 19.2%
[15]
  inhibition: 10.8% (inactive)
[15]; measured here: combo with BGB IC20
  inhibition: 0.281%
[15]; measured here: combo with cisplatin IC20
  inhibition: 16.2%
[16]; at 0.5 µM
  inhibition: -21.3% (inactive)
[16]; cisplatin combination, at 0.5 µM
  inhibition: -17.9%
[16]; cisplatin combination, at 5 µM
  inhibition: -19.7%
[16]; measured here: BGB IC40 combination 0.05 uM, at 0.05 µM
  inhibition: 1.07%
[16]; single agent, at 5 µM
  inhibition: -27.1%
[17]; at 0.5 µM
  inhibition: -15.5% (inactive)
[17]; cisplatin combo, at 5 µM
  inhibition: 10.7%
[17]; measured here: BGB IC40 combination, at 0.05 µM
  inhibition: -24.9%
[17]; [22]
  inhibition: 18.1%
[17]; single agent, at 5 µM
  inhibition: -30.9%
[18]; at 0.5 µM
  inhibition: -12.1% (inactive)
[18]; [20]
  inhibition: 3.22%
[18]; [21]
  inhibition: -19.8%
[18]; single agent, at 0.05 µM
  inhibition: -16%
[18]; single agent, at 5 µM
  inhibition: 12.2%
